The source made the active and inactive calls. How the source made its calls: active means hit-call score of the fitted dose curve at least 0.9, where 1 is the maximum; inactive means score below 0.9.
Key:
[1] = ATG_GRE_CIS: Attagene CIS-FACTORIAL HepG2 Assay for human Glucocorticoid Response Elements (GRE) (AID 2282947); conditions: HepG2 GRE cis-reporter, Attagene multiplex mRNA; actives raise or lower the signal
Summary of the method: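 Cells (HepG2) bearing transfected cis-promoter reporter transcription units were treated with chemical for 24 hours. Reporter mRNA was measured via RT-PCR with capillary electrophoresis, and activity was fitted in both directions relative to DMSO.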

[2] = ATG_ISRE_CIS: Attagene CIS-FACTORIAL HepG2 Assay for human Interferon Regulatory Factor 1 (IRF1) binding to an Interferon-Stimulated Response Element (ISRE) (AID 2282948); conditions: HepG2 ISRE cis-reporter (Attagene), mRNA transcription readout; actives raise or lower the signal
Summary of the method: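 Uses HepG2 liver cells transfected with cis-regulated reporters and measures mRNA 24 h post-dosing through RT-PCR, primer-extension labelling and capillary electrophoresis, with DMSO as negative control.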

[3] = ATG_M_32_CIS: Attagene CIS-FACTORIAL HepG2 Assay for M32 Transcription Factor (Internal Marker) (AID 2282949); conditions: HepG2 Attagene cis-factorial M32 reporter, mRNA; actives raise or lower the signal;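 further: background control marker of the multiplexed CIS panel rather than a real target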
Summary of the method: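 HepG2 human liver cells transiently transfected with cis-promoter-driven multiple reporter transcription units, dosed 24 h. Reporter mRNA quantified by RT-PCR, FAM-labelled primer extension, HpaI digest and capillary electrophoresis; bidirectional fit versus DMSO baseline.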

[4] = ATG_M_06_CIS: Attagene CIS-FACTORIAL HepG2 Assay for M06 Transcription Factor (Internal Marker) (AID 2282950); conditions: HepG2 Attagene CIS-FACTORIAL M06 internal marker reporter; actives raise or lower the signal
Summary of the method: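 Read-out is fluorescence of labelled reporter cDNA fragments resolved by capillary electrophoresis after RT-PCR. Cells: HepG2 carrying transfected cis-promoter reporter units, treated 24 h. Gain or loss of signal fitted relative to DMSO.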

[5] = target: Hypoxia-inducible factor 1-alpha (Homo sapiens) (UniProt Q16665); experiment: ATG_HIF1a_CIS: Attagene CIS-FACTORIAL HepG2 Assay for human Hypoxia Inducible Factor 1 (HIF1A) (AID 2282951); conditions: HepG2 Attagene cis-factorial HIF1a reporter transcription; actives raise or lower the signal
Summary of the method: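 In this multiplexed cell assay, HepG2 cells bearing transfected cis reporters are dosed for 24 h and reporter mRNA is read by RT-PCR plus capillary electrophoresis; signal increases and decreases are both scored against DMSO.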

[6] = target: Hepatocyte nuclear factor 6 (Homo sapiens) (UniProt Q9UBC0); experiment: ATG_HNF6_CIS: Attagene CIS-FACTORIAL HepG2 Assay for human Hepatocyte Nuclear Factor 6 (HNF6) (AID 2282952); conditions: HepG2 Attagene cis-factorial HNF6 reporter transcription; actives raise or lower the signal
Summary of the method: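 Endogenous transcription factor activity in human HepG2 liver cells was captured through cis-regulated reporter constructs. After 24 h treatment, reporter mRNA was measured by RT-PCR with capillary electrophoresis, and activity was fitted in both directions relative to DMSO.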

[7] = target: Heat shock factor protein 1 (Homo sapiens) (UniProt Q00613); experiment: ATG_HSE_CIS: Attagene CIS-FACTORIAL HepG2 Assay for human Heat Shock Transcription Factor 1 (HSE) (AID 2282953); conditions: HepG2 HSE cis-reporter, Attagene RNA transcription; actives raise or lower the signal
Summary of the method: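 HepG2, transient MRTU transfection, cis-promoter reporters (endogenous TF activity). 24 h compound. RNA → oligo(dT) RT → PCR → 6-FAM primer extension → HpaI cut → CE. Bidirectional fit vs DMSO.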

[8] = ATG_MRE_CIS: Attagene CIS-FACTORIAL HepG2 Assay for human Metal Responsive Element (MRE) (AID 2282954); conditions: HepG2 MRE cis-reporter transcription, Attagene multiplex; actives raise or lower the signal
Summary of the method: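 Cells were transfected with cis-promoter reporter transcription units, then dosed for 24 h. RNA was reverse-transcribed, amplified, fluorescently labelled and resolved by capillary electrophoresis, and activity was fitted in both directions relative to DMSO.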

[9] = ATG_PBREM_CIS: Attagene CIS-FACTORIAL HepG2 Assay for human Phenobarbital-responsive Enhancer Module (PBREM) (AID 2282955); conditions: HepG2 PBREM cis-reporter, Attagene multiplexed transcription; actives raise or lower the signal
Summary of the method: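 After a 24 h incubation with test chemical, transfected HepG2 cells yield total RNA; reporter-specific RT-PCR products are fluorescently labelled, HpaI-digested and resolved by capillary electrophoresis against ROX size standards.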

Hepatocyte nuclear factor 6 (Homo sapiens), sequence (Q9UBC0 whole entry, looked up): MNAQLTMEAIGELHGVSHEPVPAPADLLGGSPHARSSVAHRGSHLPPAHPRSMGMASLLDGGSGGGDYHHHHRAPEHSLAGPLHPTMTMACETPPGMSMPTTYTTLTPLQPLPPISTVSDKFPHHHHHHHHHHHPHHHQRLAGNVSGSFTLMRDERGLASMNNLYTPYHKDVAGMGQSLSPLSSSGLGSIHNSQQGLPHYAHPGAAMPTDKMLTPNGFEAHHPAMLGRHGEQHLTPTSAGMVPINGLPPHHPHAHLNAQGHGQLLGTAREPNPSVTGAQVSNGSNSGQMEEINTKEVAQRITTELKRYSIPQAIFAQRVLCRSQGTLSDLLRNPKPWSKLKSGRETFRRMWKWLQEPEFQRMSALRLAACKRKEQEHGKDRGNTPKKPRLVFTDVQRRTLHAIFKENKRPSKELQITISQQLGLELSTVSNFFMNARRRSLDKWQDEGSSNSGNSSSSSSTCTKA
Hypoxia-inducible factor 1-alpha (Homo sapiens), sequence (Q16665 whole entry, looked up): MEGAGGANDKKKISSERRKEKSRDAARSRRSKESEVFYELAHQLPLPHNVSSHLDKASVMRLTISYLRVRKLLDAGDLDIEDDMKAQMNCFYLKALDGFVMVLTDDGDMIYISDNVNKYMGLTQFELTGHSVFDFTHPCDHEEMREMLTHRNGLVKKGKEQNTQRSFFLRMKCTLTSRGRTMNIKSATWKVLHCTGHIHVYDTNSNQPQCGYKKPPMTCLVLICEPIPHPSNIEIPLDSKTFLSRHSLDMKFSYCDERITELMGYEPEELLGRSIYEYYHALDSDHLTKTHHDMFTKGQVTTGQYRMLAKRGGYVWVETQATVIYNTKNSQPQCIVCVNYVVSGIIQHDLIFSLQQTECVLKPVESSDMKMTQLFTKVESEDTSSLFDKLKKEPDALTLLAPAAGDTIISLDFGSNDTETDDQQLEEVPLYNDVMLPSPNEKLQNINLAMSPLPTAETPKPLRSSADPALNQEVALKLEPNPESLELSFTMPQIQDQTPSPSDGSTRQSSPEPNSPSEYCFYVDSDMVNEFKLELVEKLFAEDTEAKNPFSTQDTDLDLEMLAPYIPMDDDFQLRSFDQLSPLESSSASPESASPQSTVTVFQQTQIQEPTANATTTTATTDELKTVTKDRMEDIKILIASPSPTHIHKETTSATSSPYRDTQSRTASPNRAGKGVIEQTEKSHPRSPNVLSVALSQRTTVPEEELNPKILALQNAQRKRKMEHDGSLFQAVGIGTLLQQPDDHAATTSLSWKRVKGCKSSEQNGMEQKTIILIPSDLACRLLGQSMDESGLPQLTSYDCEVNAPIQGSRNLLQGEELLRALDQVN
Heat shock factor protein 1 (Homo sapiens), sequence (Q00613 whole entry, looked up): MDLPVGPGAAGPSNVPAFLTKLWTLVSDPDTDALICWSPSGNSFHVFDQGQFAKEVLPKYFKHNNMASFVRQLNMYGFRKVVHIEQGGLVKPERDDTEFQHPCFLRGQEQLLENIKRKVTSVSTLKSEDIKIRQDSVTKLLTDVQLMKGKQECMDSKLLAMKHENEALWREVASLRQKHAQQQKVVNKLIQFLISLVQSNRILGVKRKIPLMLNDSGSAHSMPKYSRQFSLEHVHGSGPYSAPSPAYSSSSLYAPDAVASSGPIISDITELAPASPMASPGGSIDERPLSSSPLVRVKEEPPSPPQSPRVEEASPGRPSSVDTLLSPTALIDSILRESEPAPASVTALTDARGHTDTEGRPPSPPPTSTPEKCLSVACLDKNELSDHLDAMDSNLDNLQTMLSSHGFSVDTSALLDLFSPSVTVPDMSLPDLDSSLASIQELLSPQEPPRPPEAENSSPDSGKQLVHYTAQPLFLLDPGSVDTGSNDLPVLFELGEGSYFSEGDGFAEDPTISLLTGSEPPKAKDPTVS

| Compound | outcome [1] | outcome [2] | outcome [3] | outcome [4] | outcome [5] | outcome [6] | outcome [7] | outcome [8] | AC50 [7] | AC50 [8] | outcome [9] | AC50 [5] | AC50 [2] | AC50 [9] |
| --- | --- | --- | --- | --- | --- | --- | --- | --- | --- | --- | --- | --- | --- | --- |
| CC(=O)O[C@H](CC(=O)[O-])C[N+](C)(C)C | inactive | inactive | inactive | inactive | inactive | inactive | inactive | inactive | – | – | – | – | – | – |
| COCCCOc1ccnc(CS(=O)c2nc3ccccc3[nH]2)c1C (configuration not stated) | inactive | inactive | inactive | inactive | inactive | inactive | – | – | 152 µM (active) | 106 µM (active) | inactive | – | – | – |
| CCN(CC)c1ccc(C(=C2C=CC(=[N+](CC)CC)C=C2)c2ccc(S(=O)(=O)O)cc2S(=O)(=O)[O-])cc1 | inactive | inactive | inactive | inactive | inactive | inactive | inactive | – | – | – | – | – | – | – |
| CCCCC[Si](OCC)(OCC)OCC | inactive | inactive | inactive | inactive | inactive | inactive | inactive | inactive | – | – | – | – | – | – |
| O=[N+]([O-])c1cc(C(F)(F)F)ccc1Cl | inactive | inactive | inactive | inactive | inactive | inactive | inactive | inactive | – | – | inactive | – | – | – |
| CCCCCCC#CC(=O)OC | inactive | inactive | inactive | inactive | inactive | inactive | – | inactive | – | – | inactive | – | – | – |
| [Ca+2] | inactive | inactive | inactive | inactive | inactive | inactive | – | inactive | – | – | – | – | – | – |
| CC1(C)[C@@H]2CC[C@@]1(C)[C@H](O)C2 | inactive | inactive | inactive | inactive | – | inactive | inactive | inactive | – | – | inactive | 100 µM (active) | – | – |
| CCCCCCCCCCCCN | inactive | inactive | inactive | inactive | inactive | inactive | – | inactive | – | – | inactive | – | – | – |
| COc1ccnc(CS(=O)c2nc3cc(OC(F)F)ccc3[nH]2)c1OC (configuration not stated) | inactive | inactive | inactive | inactive | inactive | inactive | inactive | – | – | – | inactive | – | – | – |
| COC(=O)OC | inactive | inactive | inactive | inactive | inactive | inactive | inactive | – | – | – | inactive | – | – | – |
| CCCCCCCCCCCCCCCC(=O)O | inactive | inactive | inactive | inactive | inactive | inactive | inactive | inactive | – | – | inactive | – | – | – |
| C=COCCOCCOCCOC=C | inactive | inactive | inactive | inactive | inactive | inactive | inactive | inactive | – | – | inactive | – | – | – |
| O=C(O)c1ccc(C(=O)O)cc1 | inactive | inactive | inactive | inactive | inactive | inactive | inactive | inactive | – | – | inactive | – | – | – |
| Cc1ccc(C(=O)c2cc(O)c(O)c([N+](=O)[O-])c2)cc1 | inactive | inactive | inactive | inactive | – | inactive | inactive | – | – | 130 µM (active) | inactive | 27.4 µM (active) | – | – |
| Cc1cc(C2(c3cc(C)c(O)cc3C)OS(=O)(=O)c3ccccc32)c(C)cc1O | inactive | inactive | inactive | inactive | inactive | inactive | – | inactive | – | – | inactive | – | – | – |
| O=C(O)c1cccc(C(F)(F)F)c1 | inactive | inactive | inactive | inactive | inactive | inactive | inactive | inactive | – | – | inactive | – | – | – |
| O=C1CCCCCCCCCCCCCCO1 | inactive | inactive | inactive | inactive | inactive | inactive | – | inactive | – | – | – | – | – | – |
| Nc1cc(Cl)c(O)c(Cl)c1 | inactive | – | inactive | inactive | inactive | inactive | – | – | 142 µM (active) | – | – | – | 100 µM (active) | 84.9 µM (active) |
| CC(C)c1cccc(O)c1 | inactive | inactive | inactive | inactive | inactive | inactive | inactive | inactive | – | – | inactive | – | – | – |
| CN(C)C(=N)N=C(N)N | inactive | inactive | inactive | inactive | inactive | inactive | – | inactive | – | – | inactive | – | – | – |
| CCCCc1ccc(N)cc1 | inactive | inactive | inactive | inactive | inactive | inactive | inactive | – | – | – | inactive | – | – | – |
| CC(=O)[O][Al][O]C(C)=O | inactive | inactive | inactive | inactive | inactive | inactive | – | – | – | – | inactive | – | – | – |
| ClCCCl | inactive | inactive | inactive | inactive | inactive | inactive | – | inactive | – | – | inactive | – | – | – |
| CC(=O)Nc1ccc(CC(=O)O)cc1 | inactive | inactive | inactive | inactive | inactive | inactive | inactive | inactive | – | – | inactive | – | – | – |
| CCCC1CCC(=O)O1 (configuration not stated) | inactive | inactive | inactive | inactive | inactive | inactive | inactive | inactive | – | – | inactive | – | – | – |
| COc1cc(C)cc(O)c1 | inactive | inactive | inactive | inactive | inactive | inactive | inactive | inactive | – | – | inactive | – | – | – |
| CCCc1ccccc1O | inactive | inactive | inactive | inactive | inactive | inactive | – | inactive | – | – | inactive | – | – | – |
